The results in this text go back to ChEMBL document CHEMBL1961873, “Compounds: GSK PKIS; Assays: Nanosyn kinase panel” (2012).

In assay [1] the target is MAP/microtubule affinity-regulating kinase 3 (Homo sapiens) (UniProt P27448). The note with it: at 1 µM.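 Also: reported values are averaged percent inhibition of MARK3.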
The target of assay [2] is T1, MAP/microtubule affinity-regulating kinase 4 (Homo sapiens) (UniProt Q96L34).
T1 sequence (whole entry): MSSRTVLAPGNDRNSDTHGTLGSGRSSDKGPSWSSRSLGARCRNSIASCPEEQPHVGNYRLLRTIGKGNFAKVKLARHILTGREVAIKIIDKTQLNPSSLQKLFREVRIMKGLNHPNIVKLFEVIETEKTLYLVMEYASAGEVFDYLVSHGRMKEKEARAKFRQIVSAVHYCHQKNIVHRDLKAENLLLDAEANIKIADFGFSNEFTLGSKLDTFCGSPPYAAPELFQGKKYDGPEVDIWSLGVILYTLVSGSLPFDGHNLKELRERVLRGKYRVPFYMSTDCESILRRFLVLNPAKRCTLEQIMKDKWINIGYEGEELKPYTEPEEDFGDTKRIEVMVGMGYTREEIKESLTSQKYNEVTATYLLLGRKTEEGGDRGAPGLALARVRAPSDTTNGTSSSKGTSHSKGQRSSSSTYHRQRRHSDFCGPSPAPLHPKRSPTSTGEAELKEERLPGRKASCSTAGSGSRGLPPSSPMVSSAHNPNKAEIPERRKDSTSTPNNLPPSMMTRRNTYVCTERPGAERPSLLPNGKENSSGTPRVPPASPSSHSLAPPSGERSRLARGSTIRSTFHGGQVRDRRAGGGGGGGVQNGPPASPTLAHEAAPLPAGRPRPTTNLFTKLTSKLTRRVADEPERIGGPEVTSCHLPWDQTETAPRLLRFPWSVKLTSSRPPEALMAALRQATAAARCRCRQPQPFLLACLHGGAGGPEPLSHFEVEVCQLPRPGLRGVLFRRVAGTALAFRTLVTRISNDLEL
The note with it: at 0.1 µM.

Assay [3] deals with T1, MAP/microtubule affinity-regulating kinase 4 (Homo sapiens). The note with it: at 1 µM.
The target in assay [4] is Maternal embryonic leucine zipper kinase (Homo sapiens) (UniProt Q14680). The note with it: at 0.1 µM.
Chain of Maternal embryonic leucine zipper kinase (Homo sapiens) (Q14680 whole entry, looked up): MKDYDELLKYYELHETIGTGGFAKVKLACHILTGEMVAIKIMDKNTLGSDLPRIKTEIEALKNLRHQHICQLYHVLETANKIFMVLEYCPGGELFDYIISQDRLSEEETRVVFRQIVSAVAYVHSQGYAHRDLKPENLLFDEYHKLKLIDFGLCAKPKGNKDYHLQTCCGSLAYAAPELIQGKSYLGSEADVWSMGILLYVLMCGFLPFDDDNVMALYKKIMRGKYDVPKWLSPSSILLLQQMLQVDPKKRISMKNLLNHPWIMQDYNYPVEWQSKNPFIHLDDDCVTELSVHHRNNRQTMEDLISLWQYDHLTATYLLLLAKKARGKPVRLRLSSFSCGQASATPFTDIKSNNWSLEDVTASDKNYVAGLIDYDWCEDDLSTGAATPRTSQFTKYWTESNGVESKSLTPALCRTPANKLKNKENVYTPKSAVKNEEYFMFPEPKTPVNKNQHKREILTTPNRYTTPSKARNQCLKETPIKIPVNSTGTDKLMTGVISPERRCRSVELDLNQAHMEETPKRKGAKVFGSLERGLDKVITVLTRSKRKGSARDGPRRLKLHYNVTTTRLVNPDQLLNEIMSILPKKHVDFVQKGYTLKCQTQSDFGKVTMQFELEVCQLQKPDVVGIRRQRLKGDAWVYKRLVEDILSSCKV
Assay [5] shares this target. The note with it: at 1 µM.
In assay [6] the target is MAP kinase-interacting serine/threonine-protein kinase 1 (Homo sapiens) (UniProt Q9BUB5). Particulars: at 0.1 µM.
Chain of MAP kinase-interacting serine/threonine-protein kinase 1 (Homo sapiens) (Q9BUB5 whole entry, looked up): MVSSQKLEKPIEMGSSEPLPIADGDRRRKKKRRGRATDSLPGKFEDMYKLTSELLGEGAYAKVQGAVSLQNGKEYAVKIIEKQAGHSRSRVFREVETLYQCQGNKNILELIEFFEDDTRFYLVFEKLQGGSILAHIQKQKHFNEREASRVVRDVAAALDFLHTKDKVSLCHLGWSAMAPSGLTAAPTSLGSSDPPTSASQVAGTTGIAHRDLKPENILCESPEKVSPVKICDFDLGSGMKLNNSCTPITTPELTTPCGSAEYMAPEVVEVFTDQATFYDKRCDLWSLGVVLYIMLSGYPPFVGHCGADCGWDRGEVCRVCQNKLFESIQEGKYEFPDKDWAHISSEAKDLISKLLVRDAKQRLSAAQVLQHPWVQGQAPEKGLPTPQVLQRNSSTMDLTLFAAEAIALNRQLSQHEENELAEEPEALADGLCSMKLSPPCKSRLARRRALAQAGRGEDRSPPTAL
Assay [7] has the same target. Particulars: at 1 µM.
In assay [8] the target is MAP kinase-interacting serine/threonine-protein kinase 2 (Homo sapiens) (UniProt Q9HBH9). The note with it: at 0.1 µM.
Chain of MAP kinase-interacting serine/threonine-protein kinase 2 (Homo sapiens) (Q9HBH9 whole entry, looked up): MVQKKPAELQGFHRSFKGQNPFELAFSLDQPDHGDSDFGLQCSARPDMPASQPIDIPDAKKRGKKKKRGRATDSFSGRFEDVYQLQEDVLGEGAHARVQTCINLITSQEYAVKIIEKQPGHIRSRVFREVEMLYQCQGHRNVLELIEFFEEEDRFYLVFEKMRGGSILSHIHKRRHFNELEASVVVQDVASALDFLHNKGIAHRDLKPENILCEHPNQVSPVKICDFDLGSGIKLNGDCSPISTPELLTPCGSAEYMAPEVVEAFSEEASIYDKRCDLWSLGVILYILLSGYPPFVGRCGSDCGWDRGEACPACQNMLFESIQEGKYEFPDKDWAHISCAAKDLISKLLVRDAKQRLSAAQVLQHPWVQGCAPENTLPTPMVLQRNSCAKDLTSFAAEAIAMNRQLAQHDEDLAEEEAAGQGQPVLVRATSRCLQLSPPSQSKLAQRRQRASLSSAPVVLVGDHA
For assay [9] the target is unchanged. Particulars: at 1 µM.
The target of assay [10] is Serine/threonine-protein kinase MARK2 (Homo sapiens) (UniProt Q7KZI7). The note with it: at 0.1 µM.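 Also: mean percent inhibition of PAR-1Balpha kinase activity, reported from the GSK PKIS screen.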
Chain of Serine/threonine-protein kinase MARK2 (Homo sapiens) (Q7KZI7 whole entry): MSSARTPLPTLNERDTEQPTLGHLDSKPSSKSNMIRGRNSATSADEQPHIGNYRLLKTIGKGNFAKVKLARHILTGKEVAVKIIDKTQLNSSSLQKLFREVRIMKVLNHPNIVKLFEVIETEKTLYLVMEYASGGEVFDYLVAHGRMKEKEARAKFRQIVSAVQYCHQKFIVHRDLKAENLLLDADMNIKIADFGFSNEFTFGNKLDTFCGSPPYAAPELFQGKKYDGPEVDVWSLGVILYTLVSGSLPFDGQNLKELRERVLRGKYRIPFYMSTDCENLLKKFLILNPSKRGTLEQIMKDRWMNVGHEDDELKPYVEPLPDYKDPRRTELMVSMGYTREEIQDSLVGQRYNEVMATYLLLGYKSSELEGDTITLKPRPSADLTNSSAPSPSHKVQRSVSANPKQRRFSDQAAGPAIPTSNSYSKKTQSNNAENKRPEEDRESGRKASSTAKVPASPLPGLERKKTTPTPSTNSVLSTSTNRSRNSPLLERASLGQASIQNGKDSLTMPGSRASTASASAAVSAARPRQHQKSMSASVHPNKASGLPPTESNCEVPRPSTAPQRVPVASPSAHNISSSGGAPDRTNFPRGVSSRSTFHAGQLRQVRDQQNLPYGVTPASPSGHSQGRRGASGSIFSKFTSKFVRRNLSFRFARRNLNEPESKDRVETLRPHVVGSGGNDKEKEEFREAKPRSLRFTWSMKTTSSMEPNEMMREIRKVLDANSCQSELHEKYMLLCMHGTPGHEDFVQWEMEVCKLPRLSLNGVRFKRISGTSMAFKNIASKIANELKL

Chain of MAP/microtubule affinity-regulating kinase 3 (Homo sapiens) (P27448 whole entry, looked up): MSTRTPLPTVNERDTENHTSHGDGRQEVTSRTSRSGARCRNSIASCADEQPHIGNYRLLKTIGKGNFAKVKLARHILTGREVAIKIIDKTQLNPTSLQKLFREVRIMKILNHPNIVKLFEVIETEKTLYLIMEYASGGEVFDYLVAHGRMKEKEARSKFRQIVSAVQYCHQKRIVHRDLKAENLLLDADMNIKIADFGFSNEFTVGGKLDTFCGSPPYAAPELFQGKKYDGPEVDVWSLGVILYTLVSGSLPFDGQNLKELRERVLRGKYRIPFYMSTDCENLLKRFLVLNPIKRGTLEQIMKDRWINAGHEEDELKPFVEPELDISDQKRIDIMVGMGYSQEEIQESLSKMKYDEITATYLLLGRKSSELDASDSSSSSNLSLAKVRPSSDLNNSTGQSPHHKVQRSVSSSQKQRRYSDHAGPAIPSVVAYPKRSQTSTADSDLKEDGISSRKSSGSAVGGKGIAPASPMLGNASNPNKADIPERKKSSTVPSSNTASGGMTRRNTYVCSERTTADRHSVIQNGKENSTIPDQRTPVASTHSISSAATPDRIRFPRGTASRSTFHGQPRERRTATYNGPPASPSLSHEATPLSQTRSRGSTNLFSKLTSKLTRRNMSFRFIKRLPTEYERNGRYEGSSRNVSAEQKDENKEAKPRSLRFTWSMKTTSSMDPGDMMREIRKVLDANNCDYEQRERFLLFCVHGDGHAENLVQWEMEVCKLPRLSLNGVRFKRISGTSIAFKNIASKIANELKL

As to `CCn1c(-c2nonc2N)nc2cncc(C(=O)N3CC[C@H](N)C3)c21`, the inhibition in assay [1] is 4.57%; in assay [2] it was 2.19%; in [3], 4.51%; in assay [4], 14.8%; in [5], 60.6%; in assay [6], 3.74%. For the same molecule, the inhibition in assay [7] was 9.55%; in assay [8], 2.07%; in [9] it was 10.8%; in assay [10], 1.6%.

For the molecule `COc1cccc(-n2ncc3c(N/N=C/c4cccc(F)c4)ncnc32)c1`, the inhibition was -1.64% in [1]; 1.82% in [2]; 5.56% in assay [3]; 4.24% in [4]; 11% in assay [5]; 2.81% in [6]. Moreover, the inhibition in assay [7] amounted to 11.8%; in [8], 1.92%; in assay [9], 6.42%; in assay [10], 0.05%.

Take `COc1cc2ncn(-c3cc(OCc4ccccc4C(F)(F)F)c(C(N)=O)s3)c2cc1OC`: the inhibition is 21.5% in assay [1]; 5.05% in assay [2]; 18.4% in assay [3]; 5.92% in [4]; 10.3% in assay [5]; 2.99% in assay [6]. For the same molecule, the inhibition in [7] amounted to 7.06%; in assay [8], 2.21%; in assay [9], 7.89%; in [10], 2.29%.

As for `COc1ccc(-c2ccncc2)cc1C(N)=O`, the inhibition worked out at 5.66% in assay [1]; 1.72% in [2]; 2.64% in [3]; 3.65% in assay [4]; 8.7% in assay [5]; 2.15% in assay [6]. Further, the inhibition in assay [7] is 5.97%; in assay [8], 0.23%; in assay [9], 6.75%.

With `O=C1NC(=O)C(c2cccc(Cl)c2)=C1Nc1ccc(O)c(Cl)c1`, the inhibition stood at 18.6% in assay [1]; 2.36% in assay [2]; 17.3% in assay [3]; 0.77% in assay [4]; 6.85% in [5]; 0.35% in assay [6]. Further, the inhibition in assay [7] amounted to 7.25%; in [8], 0.54%; in assay [9], 1.96%; in assay [10], 0.55%.

For the molecule `CCN1CCC(CC(=O)Nc2n[nH]c3nc(-c4cccs4)c(Br)cc23)CC1`, the inhibition is -0.75% in assay [1]; 0.08% in assay [2]; 0.81% in assay [3]; -1.63% in assay [4]; 0.98% in assay [5]; 42% in assay [6]. Besides, the inhibition in assay [7] is 76.6%; in [8], 2.95%; in assay [9], 28.2%; in assay [10], 0.07%.

Turning to `CCn1c(-c2nonc2N)nc2c(C#CC(C)(C)O)nc(CN3CCCC3)cc21`, the inhibition in assay [1] is 15.4%; in assay [2], 3.5%; in assay [3], 7.13%; in assay [4], 1.68%; in assay [5] it was 5.55%; in [6], -0.28%. Further, the inhibition was 0.88% in assay [7], -0.06% in assay [8], 1.84% in [9] and 3.94% in [10].

For the molecule `O=C1Nc2ccc(C(=O)c3ccco3)cc2C1=Cc1cc(Cl)c(O)c(Cl)c1`, the inhibition stood at 8.65% in assay [1]; 1.71% in assay [2]; 6.69% in assay [3]; 4.89% in [4]; 17.8% in assay [5]; 4.13% in assay [6]. Moreover, the inhibition in assay [7] stood at 11.5%; in assay [8], 6.52%; in assay [9], 34.7%; in assay [10], 2.14%.

Consider `CCc1cccc(NC(=O)Nc2ccc(Oc3ccc4nc(NC(=O)OC)[nH]c4c3)cc2)c1`, for which the inhibition in assay [1] is 3.47%; in [2], -0.22%; in [3], -1.15%; in [4], -0.95%; in assay [5], 2.29%; in assay [6], 5.71%. Moreover, the inhibition in assay [7] was determined as 15.8%; in assay [8], 4.24%; in [9] it was 12.2%; in [10], 2.55%.

Turning to `c1cnn2ncc(-c3ccnc(Nc4ccc5c(c4)OCCO5)n3)c2c1`, the inhibition in [1] is 24.8%; in assay [2], 3.11%; in assay [3], 16.4%; in assay [4] it was 11.6%; in assay [5] it was 51.6%; in [6], 3.95%. Further, the inhibition amounted to 14.5% in assay [7], 4.36% in assay [8], 25.9% in [9] and 0.05% in [10].

With `COc1ccccc1Nc1ncc(-c2ccccc2)o1`, the inhibition in assay [1] was 4.87%; in assay [2], 2.98%; in [3] it was 4.33%; in assay [4], 4.62%; in [5], 8.09%; in assay [6], 4.22%. In addition, the inhibition amounted to 5.88% in [7], 1.93% in [8], 7.25% in [9] and 0.41% in assay [10].

On to `CC1=C(C(=O)Nc2ccc3[nH]ncc3c2)C(c2ccc(F)cc2)NC(=O)N1` (centres undefined), for which the inhibition in [1] is 8.67%; in [2], 0.77%; in [3] it was 4.62%; in [4], 2.13%; in assay [5], 6.05%; in [6], 2.34%. Besides, the inhibition in [7] was 46.2%; in assay [8], 3.85%; in assay [9], 65.3%; in [10], -0.93%.

Regarding `CCn1c(-c2nonc2N)nc2c(C#CC(C)(C)O)nc(OC[C@@H](N)c3ccccc3)cc21`, the inhibition was 28.1% in [1]; 1.28% in assay [2]; 16.9% in assay [3]; 0.84% in [4]; 27.5% in assay [5]; -0.06% in [6]. Also, the inhibition was found to be 4.44% in assay [7], 0.08% in assay [8], 3.19% in assay [9] and 1.17% in [10].

As for `O=C1NC(=O)C(N2CCc3ccccc32)=C1c1ccc(Cl)cc1`, the inhibition in assay [1] came to 2.11%; in assay [2], 3.11%; in [3] it was 2.16%; in assay [4], 4.84%; in [5], 6.67%; in [6], 2.34%. Besides, the inhibition turned out to be 3.78% in assay [7], 1% in assay [8], 3.38% in [9] and 0.05% in assay [10].

`Cc1cc(O)cc(C)c1/C=C/c1cncc(-c2nn[nH]n2)c1`: the inhibition amounted to 5.96% in assay [1]; 2.37% in [2]; 3.69% in assay [3]; 4.83% in assay [4]; 8.68% in assay [5]; 20.6% in assay [6]. The inhibition in assay [7] was 65.3%; in assay [8], 22.6%; in assay [9] it was 63.8%; in assay [10], 0.37%.

Take `NS(=O)(=O)c1cccc(-c2ccc3c(NC(=O)C4CC4)n[nH]c3c2)c1`: the inhibition is 3.86% in assay [1]; 1.62% in [2]; 6.55% in assay [3]; 0.79% in assay [4]; 3.48% in assay [5]; -0.26% in [6]. In addition, the inhibition is 7.26% in assay [7], -1.27% in [8], 1.02% in [9] and 0.51% in assay [10].

With `COc1cc(C)c(NC(=O)CN(C)C)cc1Nc1nc(Nc2cccc(F)c2C(N)=O)c2cc[nH]c2n1`, the inhibition was 0.73% in [1]; -0.67% in [2]; 0.75% in [3]; 2.85% in assay [4]; 18.1% in assay [5]; 1.46% in assay [6]. In addition, the inhibition is 0.39% in [7], 0.92% in assay [8], 1.25% in assay [9] and -2% in assay [10].

The inhibition is the drop in the measured response relative to a control, in per cent.
